# Where “and” joins values, the source holds several entries; their conditions need not be identical. Equal values may be shown once. Results filed as inconclusive are left out. Where a call stands in place of a potency, no number is given. Some compounds were tested as several samples or in several runs, with calls that do not always agree. Calls of active or inactive are those of the source. Unless noted, the call rests on the fitted dose curve; in most records, active means well fitted curve in the direction sought with a large enough effect in the repeat runs; inconclusive means weak or mixed curves; inactive means no such curve, though single readings can be large; an effect the other way counts as inactive or inconclusive.
# What was measured:
# [1] = target: Retinoic acid receptor RXR-alpha (Homo sapiens) (UniProt P19793); experiment: qHTS assay to identify small molecule agonists of the RXR signaling pathway (AID 1159527; calls by dose curve; further: nearly all actives have a fitted effect of over 35% in size)
# Sequence of Retinoic acid receptor RXR-alpha (Homo sapiens) (P19793 whole entry, looked up): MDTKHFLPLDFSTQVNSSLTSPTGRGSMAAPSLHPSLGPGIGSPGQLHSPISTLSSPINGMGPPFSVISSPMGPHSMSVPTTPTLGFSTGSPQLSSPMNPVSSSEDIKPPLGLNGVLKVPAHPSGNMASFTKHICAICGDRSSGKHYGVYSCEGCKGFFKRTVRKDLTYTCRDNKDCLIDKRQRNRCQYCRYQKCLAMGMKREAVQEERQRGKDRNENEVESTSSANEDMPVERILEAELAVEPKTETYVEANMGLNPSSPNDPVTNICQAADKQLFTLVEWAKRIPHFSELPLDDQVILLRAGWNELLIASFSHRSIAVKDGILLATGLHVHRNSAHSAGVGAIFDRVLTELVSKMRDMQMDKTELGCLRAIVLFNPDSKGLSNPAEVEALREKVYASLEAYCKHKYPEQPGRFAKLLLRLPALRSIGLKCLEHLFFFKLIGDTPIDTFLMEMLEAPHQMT
# How it was run: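 Agonist-mode beta-lactamase reporter assay: HEK 293T RXR-alpha-UAS-bla cells treated 16 hr at 37 C with compounds, 9-cis retinoic acid as positive control. LiveBLAzer FRET substrate, 405 nm excitation, 460/530 nm emission.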
# [2] = qHTS assay to identify small molecule agonists of the RXR signaling pathway - cell viability counter screen (AID 1159529); further: nearly all actives have a fitted effect of over 50% in size; further: potency means the concentration at half of the fitted maximal effect
# How it was run: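 CellTiter-Glo luminescence gave viability in the wells also read for beta-lactamase. Cells (RXR-alpha-UAS-bla HEK 293T, 2% charcoal-stripped FBS medium) had 5 hr plating, then 16 hr compound exposure at 37 C; tetraoctyl ammonium bromide served as positive control.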
# [3] = qHTS assay to identify small molecule antagonists of the retinoid acid receptor (RAR) signaling pathway - cell viability counter screen (AID 1159551); further: nearly all actives have a fitted effect of over 35% in size; further: potency means the concentration at half of the fitted maximal effect
# How it was run: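 Cytotoxicity counter screen: ATP content quantified by CellTiter-Glo luminescence in C3RL4 cells treated 6 hr at 37 C with compound and retinol (1 uM final). Cells plated at 1,000/well and cultured overnight before dosing.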
# [4] = qHTS assay to identify small molecule antagonists of the retinoic acid receptor (RAR) signaling pathway (AID 1159552; further: nearly all actives have a fitted effect of over 50% in size; further: potency means the concentration at half of the fitted maximal effect)
# How it was run: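 Luminescent RARE reporter read-out in C3RL4 cells: 6 hr co-treatment at 37 C of test compounds with retinol at 1 uM final. Cells plated overnight beforehand; luciferase reagent incubated 30 min at room temperature before reading.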
# [5] = qHTS assay to identify small molecule antagonists of the estrogen related receptor (ERR) signaling pathway (AID 1224819; further: nearly all actives have a fitted effect of over 50% in size; further: potency means the concentration at half of the fitted maximal effect)
# How it was run: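 LOPAC library screened for antagonism as reduced One-Glo luminescence in ERR reporter cells (2,000/well). Compounds were added after 6 h pre-incubation and left 18 h at 37C; reading followed a 30 min room-temperature reagent step.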
# [6] = qHTS assay to identify small molecule agonists of the estrogen related receptor (ERR) signaling pathway (AID 1224820)
# Description: National Center for Advancing Translational Sciences [NCATS]
# NIH Chemical Genomics Center [NCGC]
# U.S. Environmental Protection Agency [EPA]
# National Institutes of Environmental Health Sciences [NIEHS]
# National Toxicology Program [NTP]
# Estrogen related receptors (ERRs), the first orphan nuclear receptors discovered, play an important role in the control of cellular energy metabolism. ERRs are required for high-energy production in response to the environmental challenges. ERR-alpha was also identified as an adverse marker for breast cancer progression; ERR-alpha-positive tumors have a poor prognosis. To screen and to identify environmental compounds that perturb the ERR signaling pathways could provide valuable information for potential therapeutic or preventive measures in the treatment of metabolic disease. For identifying ERR agonists, ERR cell line (provided by NTP) has been used to screen LOPAC library.
# The ERR cells were dispensed at 2,000 cells/5 ul/well in 1536-well white plates using a Multidrop dispenser. After the assay plates were incubated at a 37 C/5% CO2 incubator for 6 hours, 23 nL of compounds dissolved in DMSO, positive and negative controls or DMSO only was transferred to the assay plate by a pin tool. The plates were incubated at 37 C for 18 hours. 4 ul/well of One-Glo reagent was added into the assay plates using a Flying Reagent Dispenser. After 30 min incubation at room temperature, the luminescence intensity in the plates was measured using a ViewLux plate reader.
# [7] = system: estrogen-related receptor alpha (ERRalpha) with PGC-1alpha coactivator, human; experiment: qHTS assay to identify small molecule antagonists of the estrogen related receptor signaling pathway with the pleiotropic PPARgamma coactivator (PGC) (AID 1224821; calls by dose curve; further: nearly all actives have a fitted effect of over 50% in size; further: potency means the concentration at half of the fitted maximal effect)
# How it was run: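 A PGC/ERR cell line supplied by NTP is seeded, allowed 6 h at 37 C, and treated with test compounds in DMSO for 18 h. Signal is then measured as luciferase luminescence using One-Glo.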
# [8] = qHTS assay to identify small molecule antagonists of the estrogen related receptor (ERR) signaling pathway - cell viability counter screen (AID 1224818); further: potency means the concentration at half of the fitted maximal effect;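 further: viability measured after 17.5 h of compound exposure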
# How it was run: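 Cytotoxicity counter screen: fluorescence from CellTiter-Fluor, added after 17.5 h compound exposure at 37 C and read 30 min later. ERR cell line seeded at 2,000 cells/well, preincubated 6 h before dosing.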
# [9] = qHTS assay to identify small molecule antagonists of the estrogen related receptor signaling pathway with the pleiotropic PPARgamma coactivator (PGC) cell viability counter screen (AID 1224822; further: potency means the concentration at half of the fitted maximal effect)
# How it was run: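 Viability counter-screen read by fluorescence intensity after 30 min with CellTiter-Fluor at 37 C; PGC/ERR reporter cells were exposed to compounds for 17.5 h at 37 C following a 6 h preincubation.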
# [10] = qHTS assay to identify small molecule agonists of the retinoic acid receptor (RAR) signaling pathway (AID 1159553); further: potency means the concentration at half of the fitted maximal effect
# How it was run: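 Luminescence was measured 30 min after luciferase reagent addition at room temperature. Before that, C3RL4 reporter cells (1,000 per well, plated overnight) were treated with compound for 6 hr at 37 C and 5% CO2.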
structure (smiles),measurement,setting,value
CC(=O)C1(C)CC2=C(CCCC2(C)C)CC1C (stereo unspecified),Potency,[1],inactive
same,Potency,[2],inactive
same,Potency,[3],inactive
same,Potency,[4],inactive
CC(C(=O)O)c1cccc(C(=O)c2ccccc2)c1 (stereo unspecified),Potency,[5],inactive
same,outcome,[6],inactive
same,Potency,[7],inactive
Cn1cnc([N+](=O)[O-])c1Sc1ncnc2nc[nH]c12,outcome,[6],inactive
CN(C)CCC=C1c2ccccc2CCc2ccccc21,Potency,[2],12.3 µM (active) and 15.5 µM (active) and 13.4 µM (active)
same,Potency,[3],inactive
same,Potency,[8],inactive
same,Potency,[9],inactive
O=C(O)c1ccccc1Nc1cccc(C(F)(F)F)c1,Potency,[2],inactive
same,Potency,[4],inactive
c1ccc2sc(SSN3CCOCC3)nc2c1,Potency,[2],inactive
same,Potency,[10],inactive
CCCCc1oc2ccccc2c1C(=O)c1cc(I)c(OCCN(CC)CC)c(I)c1,Potency,[1],inactive
same,Potency,[2],12.4 µM (active) and 16.9 µM (active)
same,outcome,[6],inactive
same,Potency,[7],inactive
Nc1ccc(Nc2ccccc2)cc1,Potency,[2],inactive
same,Potency,[3],inactive
same,Potency,[4],inactive
CC(C)(C)NC(=O)[C@H]1CC[C@H]2[C@@H]3CC[C@H]4NC(=O)C=C[C@]4(C)[C@H]3CC[C@]12C,Potency,[2],inactive
same,Potency,[3],inactive
same,Potency,[4],inactive
CC(C)OC(=O)C(C)(C)Oc1ccc(C(=O)c2ccc(Cl)cc2)cc1,Potency,[2],inactive
same,Potency,[3],inactive
same,Potency,[4],inactive
same,Potency,[10],inactive
same,Potency,[8],inactive
same,Potency,[9],inactive
Nc1ccccc1N,Potency,[2],inactive
same,Potency,[4],inactive
same,Potency,[10],1.25 µM (active) and 1.72 µM (active)
same,Potency,[8],inactive
O=C1c2cccc(O)c2C(=O)c2c(O)cccc21,Potency,[2],inactive
same,Potency,[3],inactive
same,Potency,[4],inactive
same,Potency,[10],inactive
Cc1ccc(C(=O)c2cc(O)c(O)c([N+](=O)[O-])c2)cc1,Potency,[2],inactive
same,Potency,[3],inactive
O=C(COc1ccc(Cl)cc1)N1CCN(Cc2ccc3c(c2)OCO3)CC1,Potency,[2],inactive
same,Potency,[3],inactive
CN(C)CCN(Cc1cccs1)c1ccccn1,Potency,[1],inactive
same,Potency,[3],inactive
same,Potency,[4],inactive
same,Potency,[8],inactive
same,Potency,[9],inactive
CC(=O)O[C@]1(C(C)=O)CC[C@H]2[C@@H]3C=C(Cl)C4=CC(=O)[C@@H]5C[C@@H]5[C@]4(C)[C@H]3CC[C@@]21C,Potency,[2],inactive
same,Potency,[3],inactive
same,Potency,[8],inactive
same,Potency,[9],inactive
O=c1oc(=O)c2cc3c(=O)oc(=O)c3cc12,Potency,[2],inactive
same,Potency,[4],inactive
same,Potency,[10],inactive
CC(=O)Oc1ccccc1C(=O)Nc1ncc([N+](=O)[O-])s1,Potency,[2],inactive
same,Potency,[4],inactive
same,Potency,[10],140 nM (active) and 188 nM (active)
O=C(Nc1ccc([N+](=O)[O-])cc1Cl)c1cc(Cl)ccc1O,Potency,[4],inactive
same,Potency,[10],43.3 nM (active) and 82 nM (active)
COc1cccc2c1C(=O)c1c(O)c3c(c(O)c1C2=O)C[C@@](O)(C(=O)CO)C[C@@H]3O[C@H]1C[C@H](N)[C@H](O)[C@H](C)O1,Potency,[3],inactive
same,Potency,[4],3.85 µM (active)
O=C(Nc1ccc(Cl)cc1)Nc1ccc(Cl)c(Cl)c1,Potency,[4],inactive
C[C@]12CC[C@H]3[C@@H](CCC4=CC(=O)CC[C@@]43C)[C@@H]1CC[C@@H]2C(=O)CO,Potency,[2],inactive
same,Potency,[3],inactive
O=C(/C=C/C=C/c1ccc2c(c1)OCO2)N1CCCCC1,Potency,[1],inactive
same,Potency,[4],inactive
C#C[C@]1(O)CC[C@H]2[C@@H]3CCC4=Cc5oncc5C[C@]4(C)[C@H]3CC[C@@]21C,Potency,[2],21.9 µM (active)
O=C(c1ccccc1)c1ccc(O)cc1O,Potency,[2],25 µM (active) and inactive
same,Potency,[3],inactive
same,Potency,[4],55.5 µM (active) and inactive
COc1cc([C@@H]2c3cc4c(cc3[C@H](O)[C@H]3COC(=O)[C@H]23)OCO4)cc(OC)c1OC,Potency,[2],inactive
same,Potency,[3],inactive
Nc1ncn([C@@H]2O[C@H](CO)[C@@H](O)[C@H]2O)c(=O)n1,Potency,[2],inactive
same,Potency,[3],inactive
same,Potency,[4],27.3 µM (active) and 29.8 µM (active)
same,Potency,[5],0.619 µM (active)
same,outcome,[6],inactive
same,Potency,[7],3.1 µM (active)
S=C(NC1CCCCC1)NC1CCCCC1,Potency,[2],inactive
same,Potency,[4],inactive
same,Potency,[10],9.5 µM (active) and 9.69 µM (active)
Cc1cccc(N(C)C(=S)Oc2ccc3ccccc3c2)c1,Potency,[4],inactive
same,Potency,[10],2.43 µM (active) and 13.3 µM (active)
Cc1c(OCC(F)(F)F)ccnc1CS(=O)c1nc2ccccc2[nH]1 (stereo unspecified),Potency,[2],inactive
same,Potency,[3],inactive
same,Potency,[4],inactive
same,Potency,[8],inactive
same,Potency,[5],inactive
same,outcome,[6],inactive
same,Potency,[7],inactive
same,Potency,[9],inactive
O=C(c1ccc(OCCN2CCCCC2)cc1)c1c(-c2ccc(O)cc2)sc2cc(O)ccc12,Potency,[2],27.5 µM (active) and 23.9 µM (active)
same,Potency,[3],inactive
COC(C)COC(C)COC(C)CO (stereo unspecified),Potency,[2],inactive
c1cc(N(CC2CO2)CC2CO2)ccc1OCC1CO1 (stereo unspecified),Potency,[2],inactive
same,Potency,[3],inactive
same,Potency,[4],inactive
O=C(/C=C/c1ccccc1)OCc1ccccc1,Potency,[2],inactive
same,Potency,[3],inactive
same,Potency,[4],inactive
Cc1cc2nc3c(=O)[nH]c(=O)nc-3n(C[C@H](O)[C@H](O)[C@H](O)CO)c2cc1C,Potency,[2],inactive
same,Potency,[3],inactive
same,Potency,[4],inactive
CN(C)C(=N)N=C(N)N,Potency,[2],inactive
same,Potency,[3],inactive
same,Potency,[10],inactive
COC(=O)C1=C(C)NC(C)=C(C(=O)OCCN(C)Cc2ccccc2)C1c1cccc([N+](=O)[O-])c1 (stereo unspecified),Potency,[2],24.4 µM (active)
same,Potency,[8],23.7 µM (active)
same,Potency,[9],23.7 µM (active)
CCOC(=O)C(C#N)=C(c1ccccc1)c1ccccc1,Potency,[2],inactive
same,Potency,[3],inactive
same,Potency,[4],inactive
same,Potency,[10],inactive
O=C1OC2(c3cc(Br)c(O)c(Br)c3Oc3c2cc(Br)c(O)c3Br)c2c(Cl)c(Cl)c(Cl)c(Cl)c21,Potency,[2],inactive
same,Potency,[3],4.33 µM (active)
CNCCCC12CCC(c3ccccc31)c1ccccc12,Potency,[2],21.9 µM (active) and inactive
same,Potency,[3],inactive
same,Potency,[8],inactive
Cc1ccc(C)c(O)c1C,Potency,[2],inactive
same,Potency,[3],inactive
same,Potency,[4],inactive
OC1CCCCCCCCCCC1,Potency,[2],inactive
same,Potency,[3],inactive
same,Potency,[4],inactive
